We go through 40 compounds from PubChem BioAssay (NCATS).

Results filed as inconclusive are left out. Values without a mark were called inactive. The call rests on the fitted dose curve; in most records, active means well fitted curve in the direction sought with a large enough effect in the signal ratio; inconclusive means small, poorly fitted or top-dose-only effect, or effect the other way, or a change in a side signal; inactive means no such curve, though single readings can be large or run the other way; the % refers to the signal ratio.

This test is described as follows: qHTS Assay for Modulators of Human Peripheral Myelin Protein 22 (PMP22) Expression/Activity (AID 1967).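 Further: 0% = untreated cells and 100% end not stated.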 The settings on record: Cell-based PMP22 reporter, dual-color luciferase ratio, 0% = compound-free control cells, mouse Pmp22 promoter in mouse Schwann cells; series mostly up to 115 µM; activity change (ratio): at the top concentration. An excerpt: Charcot-Marie-Tooth-Association [CMTA]
NIH Chemical Genomics Center [NCGC]
Charcot-Marie-Tooth (CMT) disease was first characterized by Jean-Martin Charcot and Pierre Marie in France and, independently, by Howard Henry Tooth in England in 1886. CMT is one of the most common inherited neurological diseases, affecting about 125,000 Americans. […] The most common cause of CMT is known as CMT1A, and is caused by a duplication of the PMP22 gene, leading to over-expression of this protein. PMP22 is a glycosylated intrinsic membrane protein accounting for 2-5% of the myelin protein content and over-expression leads to demyelination and subsequently axonal loss.
A cell-based assay for PMP22 expression modulation was developed by Drs. Ned Mantei and Ueli Suter on behalf of the CMTA. This assay employs a mouse Schwann cell line, MSC80 (Boutry et al., 1992), that was engineered to have the mouse Pmp22 promoter driving expression of a green light-emitting click beetle luciferase (CBG68; Chroma-Gl developed by Promega Corp). A red light-emitting click beetle luciferase (CBR; developed by Promega Corp: CBG68 and CBR differ by only a few amino acids within the D-luciferin binding pocket) under control of the EF-alpha promoter is also stably expressed in the same cells for use as an internal control for nonspecific promoter- or reporter-based effects.
NCGC Assay Protocol Summary:
Cells were seeded in white solid 1536-well plates at between 500-750 cells/4uL in DMEM medium containing 10% FBS, w/o phenol red. After overnight incubation at 37 degree Celsius/5% C02, 23 nL of compounds or DMSO were delivered to each well using a pin tool, followed by 24h-incubation at 37 degree Celsius/5% C02. Then 4 uL Chroma-Glo luminescent substrate mix (Promega) was added to each well. Luminescence was measured on a ViewLux plate reader (Perkin Elmer) using a 540/25 nm filter for green luminescence and a 618/8 nm filter for red luminescence. The green and red luminescent signals were corrected for red and green luminescence filter overlap using filter calibration constants (determined using control cell lines expressing either the green or red CBLuc reporters using the procedures given in Davis et al., 2007). The %Activity was determined from the ratio of corrected green/red luminescent values. Green luminescent and ratio %Activity was determined by normalizing to the signal between of untreated cells (0% Activity)
Keywords: luminescence, PMP22, CMT1A, NCGC, CMTA, qHTS
Concentration-response curves were fitted to the signals arising from the green luminescence (PMP22 promoter driven expression) and the red luminescence (control promoter) as well as the calculated ratio. The concentration-effect curves were then classified based on curve quality (r2), response magnitude and degree of measured activity.
(In general: In qHTS, concentration-response curves come from the screen itself.)
Consider `COc1cc2c(CCNC(C)=O)c[nH]c2cc1O`, for which the “activity change (ratio)” value is -16.4%.

For `N#CC(=C(\N)Sc1ccccc1N)/C(C#N)=C(/N)Sc1ccccc1N`, the “activity change (ratio)” value is 14.6%.

As to `COc1cc(C(O)CO)ccc1O` (stereo not given), the “activity change (ratio)” value was 18.7%.

Turning to `C=CCn1c(=O)c2c(nc(-c3ccc(S(=O)(=O)O)cc3)n2C)n(C)c1=O`, the “activity change (ratio)” value was 19%.

On to `CCSC(=N)N`, for which the “activity change (ratio)” value was 6.28%.

With `COc1cc(N)c(Cl)cc1C(=O)OCCN1CCCCC1`, the “activity change (ratio)” value was -8.65%.

For the compound `CC(N)(Cc1ccc(O)cc1)C(=O)O` (stereo not given), the “activity change (ratio)” value is 3.66%.

On to `O=c1[nH]c2cc(Cl)ccc2c(O)c1-c1ccc(Oc2ccccc2)cc1`, for which the “activity change (ratio)” value was 19.9%.

In the case of `CCCCCCCCCCCCCCCCCCOC[C@H](COP(=O)([O-])OCC[N+](C)(C)C)OC`, the “activity change (ratio)” value is 10.5%.

On to `Nn1nnc2ccccc21`, for which the “activity change (ratio)” value was 21.5%.

With `COc1ccc2c(c1)c(CC(=O)O)c(C)n2C(=O)c1ccccc1`, the “activity change (ratio)” value was -9.59%.

For the compound `C[C@@H](NCCc1ccc(O)cc1)[C@@H](O)c1ccc(O)cc1`, the “activity change (ratio)” value is -0.125%.

With `Cc1ccc([N+](=O)[O-])cc1S(=O)(=O)N(C)C`, the “activity change (ratio)” value is 28%.

For the compound `Oc1ccc(Cn2cc[nH]c2=S)cc1`, the “activity change (ratio)” value was 15.6%.

Take `Cc1nc(N=Nc2cc(S(=O)(=O)O)c3cc([N+](=O)[O-])cc(S(=O)(=O)O)c3c2)c(COP(=O)(O)O)c(C=O)c1O`: the “activity change (ratio)” value was 4.9%.

For `COc1ccc2c(c1)CCC1C2CC[C@@]2(C)C1CC[C@@H]2NCCCCCCN1C(=O)C=CC1=O` (stereo not given in full), the “activity change (ratio)” value is 20.7%.

Regarding `CCCCCCC/C=C\CCCCCCCCC(=O)O`, the “activity change (ratio)” value was 13.9%.

Regarding `CC(C)C[C@H](NC(=O)C1OC1C(=O)O)C(=O)NCCCCN=C(N)N` (stereo not given in full), the “activity change (ratio)” value is -1.6%.

On to `NC(=O)c1cc[n+](CC2=C(C(=O)O)N3C(=O)[C@@H](NC(=O)[C@@H](c4ccccc4)S(=O)(=O)[O-])[C@H]3SC2)cc1`, for which the “activity change (ratio)” value was -4.49%.

For `C#CCn1c(=O)c2c(ncn2C)n(C)c1=O`, the “activity change (ratio)” value was 23%.

On to `NCCCCN`, for which the “activity change (ratio)” value is 8.22%.

As to `Cc1cccc(C)c1OCC(N)C(C)C` (stereo not given), the “activity change (ratio)” value is -14.5%.

In the case of `NCCC1CCCC(CCN)N1` (stereo not given), the “activity change (ratio)” value is -3.53%.

Take `CCCCCC[C@@H]([C@@H](C)O)n1cnc2c(N)ncnc21`: the “activity change (ratio)” value is 8.89%.

As to `N[C@@H](CS(=O)O)C(=O)O`, the “activity change (ratio)” value is 13.7%.

As to `Cn1ccnc1`, the “activity change (ratio)” value was 5.26%.

For the compound `CO/N=C(\C(=O)N[C@@H]1C(=O)N2C(C(=O)O)=C(CSc3nc(=O)c(O)nn3C)CSC12)c1csc(N)n1` (stereo not given in full), the “activity change (ratio)” value was 11.2%.

Regarding `CC(C)NCC(O)COc1ccc(CC(N)=O)cc1` (stereo not given), the “activity change (ratio)” value was 9.58%.

As for `[Li+]`, the “activity change (ratio)” value is 5.41%.

Take `CC(N)=NCCCC[C@@H](N)C(=O)O`: the “activity change (ratio)” value is 0.517%.

For the compound `O=[N+]([O-])c1cccc2cn[nH]c12`, the “activity change (ratio)” value is 30%.

With `N=S(=O)(O)Cc1noc2ccccc12`, the “activity change (ratio)” value was 11.7%.

Consider `N[C@@H](CCCC(=O)O)C(=O)O`, for which the “activity change (ratio)” value is 7.97%.

On to `CC(C)Cn1c(=O)n(C)c(=O)c2[nH]cnc21`, for which the “activity change (ratio)” value is 18.2%.

Turning to `CCCCCCCCCCCCCCSCC(=O)O`, the “activity change (ratio)” value is 3.52%.

Regarding `CN[C@H](CC(=O)O)C(=O)O`, the “activity change (ratio)” value is 14.2%.

For `COc1ccc(-c2ccc(N)[n+](CCCC(=O)O)n2)cc1`, the “activity change (ratio)” value was -1.92%.

As to `CCCn1c(=O)c2[nH]c(-c3ccc(S(=O)(=O)O)cc3)nc2n(CCC)c1=O`, the “activity change (ratio)” value is 19.4%.

As to `COc1ccccc1N1CCN(CCCCN2C(=O)c3ccccc3C2=O)CC1`, the “activity change (ratio)” value was 18.5%.

Take `CCCCCCCCCCC/C=C\C(C)(C)/C=C\CCCC(=O)O`: the “activity change (ratio)” value is 20.1%.
